Tests used:
Assay in all cases: PBM binding z-score (relative to random genomic background probes); higher = stronger binding; sequences stand for … in GC…GCGATTGACAGCGTAGAATGAAGG
[1] = tested on: RARb homodimer (NR concentration 270 nM)
Summary of the method: (§1)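 Custom Agilent 4×180K protein-binding microarrays carried double-stranded probes. Their 34-nt variable regions held direct-repeat seeds, single-nucleotide variants, half-site ablations and random human genomic background sequences. Arrays were incubated 1 h with ligand-free nuclear receptor dimers in PBS pH 7.4, 2% milk, 0.02% Triton X-100, 1 mM DTT, 0.2 mg/mL BSA and 0.4 mg/ml salmon testes DNA. Antibodies against each partner (one per run) detected binding, and scanned fluorescence was regression-normalized. Binding z-scores use random background probes as reference.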

[2] = tested on: RARg:RXRa (NR concentration 270 nM, RXRa partner concentration 90 nM)
Summary of the method: as §1

[3] = tested on: RARg homodimer (NR concentration 270 nM)
Summary of the method: as §1

[4] = tested on: RXRa DBDmut IVT, anti-RXR (DBD mutation: RXRa K156A/R161A, NR concentration 90 nM)
Summary of the method: as §1

[5] = tested on: RXRa homodimer (NR concentration 180 nM)
Summary of the method: as §1

[6] = tested on: THRa:RXRa (NR concentration 90 nM, RXRa partner concentration 90 nM)
Summary of the method: as §1

[7] = tested on: THRa homodimer (NR concentration 90 nM)
Summary of the method: as §1

[8] = tested on: VDR homodimer (NR concentration 270 nM)
Summary of the method: as §1

Sequence | PBM binding z-score [1] | PBM binding z-score [2] | PBM binding z-score [3] | PBM binding z-score [4] | PBM binding z-score [5] | PBM binding z-score [6] | PBM binding z-score [7] | PBM binding z-score [8]
AGTCAAAGTTCATCGAGGTAACGTAAGATATGCT | 4.15 | 5.57 | 6.25 | 4.45 | 4.87 | 3.97 | 1.19 | 5.6
ATCGAAAGGCCGAAGGTGAGTATACCCACCCGAA | 0.463 | 0.847 | 0.8 | -0.881 | 0.581 | 0.037 | -0.66 | -0.679
CCTACTGGGCCACGAAAGATCATTGATTCAGTGA | -0.335 | -0.154 | 0.283 | -0.361 | 0.0459 | -0.0965 | -0.393 | -0.52
ATACCAAGGTGATCGTGAGGTTGTTGATACTAAC | 0.567 | 0.576 | 0.356 | 0.169 | 0.593 | 1.89 | 0.949 | 0.36
GCTCGGAGGACAGGGTCAGAGCTTTGTCCGTAGA | 2.28 | 2.42 | 2.37 | 0.265 | 2.69 | 2.4 | 0.321 | 0.212
TCTTGTAGATCAACCGGAGGTTAAGAAAGATCGA | 0.462 | 1.22 | 0.219 | 0.651 | 0.914 | 1.12 | -0.269 | -0.0131
GATAGAGGGTCAAGGCCAGAGTACGCGTATTGAT | 3.47 | 4.81 | 4.67 | 1.49 | 4.38 | 2.65 | 0.388 | 1.59
CGCACTAGGTCAGAACAGGACAGTGAAGGATGAT | 2.18 | 2.44 | 3.31 | 0.675 | 1.34 | 3.71 | 0.508 | -0.275
CGAACTAGGTCAGAACAGGGCAGTGAAGGATGAT | 2.52 | 2.65 | 3.35 | 0.463 | 1.28 | 2.69 | 0.148 | 0.0633
AGAACGAGGGCACGCTGAGTTGATTGCAGAGTAG | 1.13 | 1.93 | 2.38 | 1.87 | 1.27 | 1.86 | -0.121 | 2.17
TCATATAGGTAAAGGTAAAAGTCGAACGATATGA | 0.156 | 0.701 | 0.679 | 0.705 | 1.11 | 0.531 | -0.456 | -0.0631
CCTGCTAGGTCAATGGTCCGCTAAAGCAGCTCGC | 2.71 | 3.34 | 3.91 | 1.71 | 1.57 | 2.19 | 0.549 | -0.203
CTCGAAAGGTCGGTTGAGCTGAGTATACGGATAA | 1.27 | 2.09 | 2.29 | 0.709 | 1.74 | 0.825 | -0.574 | -0.476
AGAATGAGGATAAGATCAGGGAAACAGAATACAT | -0.0231 | 0.224 | 0.322 | -0.458 | 0.578 | 1.42 | 0.69 | -0.103
CCTTACGGGTCACTCCAGGTTAGAGCATCGGAGT | 3.08 | 4.43 | 4.37 | 1.55 | 4.07 | 4.81 | 0.277 | 1.18
AGAACGAGGGCAATCAGTTGATAGCACGGGTGGC | 1.08 | 1.25 | 1.74 | 1.89 | 0.909 | 1.04 | 0.0484 | 1.61
GTACCAAGGAGAATAGGTCGTTGATGAGTAGGCG | 0.0836 | 0.268 | 0.222 | -0.343 | 0.654 | -0.111 | -0.986 | -0.123
CCTTACGGGTCACGAGGTTACAGCACGACGAGCG | 4.03 | 6.15 | 5.42 | 1.87 | 7.09 | 4.16 | 1.69 | 1.89
GCTTGTAGATCAAGGTTAAGACAGACTAAGCTAA | 0.562 | 0.461 | 0.497 | -0.0408 | 0.989 | 1.27 | -0.0509 | 0.0668
CCTGCTACGTCAATGGTCAGCTAAAGCAGCTCGC | 0.4 | -0.424 | -0.342 | 0.29 | -0.492 | -0.534 | -0.374 | -0.434
CGTCACAGTTCAAGGTAACGTAACAGAAAGCAGC | 1.63 | 2.45 | 2.53 | 2.69 | 2.14 | 2.24 | 1.24 | 1.53
TCTGCTAGGCCAGTTGGTCAGCTAACGAGCTGCC | -0.0493 | -0.411 | -0.212 | -0.198 | -0.79 | -0.845 | -1.4 | -1.5
TCAGACAGGTGATGGTAACTCAGGTACGCAGTCG | 0.401 | 0.447 | 0.147 | 0.843 | 0.688 | 0.659 | 0.545 | 0.532
AGAATGAGGATACCAAAGATCAGGGAAACGCTTG | -0.727 | 0.287 | 0.437 | -0.419 | 0.36 | 1.5 | 0.171 | -0.61
TATGCTAGGTCAGTTGGTCAGCTAACGAGCTGCC | 2.5 | 2.62 | 3.34 | -0.0461 | 1.06 | 1.3 | 0.034 | -0.256
CTCGAAACGTCGGTTGAGGTGAGTATACGGATAA | -0.165 | 0.0462 | 0.0959 | -0.0246 | -0.0266 | 2.55 | 1.2 | -0.242
AGTCAAAGTTCATCTAGGTGACGTAAGATATGCT | 3.92 | 5.42 | 5.9 | 4.62 | 4.44 | 3.16 | 0.193 | 4.86
AGCTCTAGGTAAAGTTCAGTGAAAGATCGATAGA | 2.32 | 1.94 | 2.58 | 1.43 | 0.97 | 0.941 | -0.0509 | 1.6
ACAATTAGTTGACTTAGGGCAACCGATACGACGC | 1.03 | 0.677 | 0.936 | 0.628 | 0.455 | 1.37 | 0.444 | 0.709
